Measured values as given in the supplement of paper PMC13380429.

Legend:
[1] = tested on: Vero E6 infected with SARS-CoV-2; test: inhibition of SARS-CoV-2 cytopathic effect; higher = more antiviral protection, active = above 15; settings: 48 h
[2] = tested on: Vero E6 infected with SARS-CoV-2; test: morphology score (similarity to uninfected cells); higher = more like uninfected cells; settings: 24 h

Cc1nc(N)sc1CCN [amthamine]
inactive: inhibition of SARS-CoV-2 cytopathic effect ([1]; 1 nM) -1.84% | inhibition of SARS-CoV-2 cytopathic effect ([1]; 8.33 nM) -1.83% | inhibition of SARS-CoV-2 cytopathic effect ([1]; 100 nM) -2.06% | inhibition of SARS-CoV-2 cytopathic effect ([1]; 833.33 nM) 0.97% | inhibition of SARS-CoV-2 cytopathic effect ([1]; 10000 nM) 0.76%

CC(C)(C)C(=O)NCCCC(=O)O [pivagabine]
inactive: inhibition of SARS-CoV-2 cytopathic effect ([1]; 1 nM) 0.01% | inhibition of SARS-CoV-2 cytopathic effect ([1]; 8.33 nM) -1.15% | inhibition of SARS-CoV-2 cytopathic effect ([1]; 100 nM) -1.01% | inhibition of SARS-CoV-2 cytopathic effect ([1]; 833.33 nM) 0.86% | inhibition of SARS-CoV-2 cytopathic effect ([1]; 10000 nM) -0.03%

Nc1nc(/C(=C/CC(=O)O)C(=O)N[C@@H]2C(=O)N3C(C(=O)O)=CCS[C@H]23)cs1 [ceftibuten]
inactive: inhibition of SARS-CoV-2 cytopathic effect ([1]; 1 nM) 0.43% | inhibition of SARS-CoV-2 cytopathic effect ([1]; 8.33 nM) 2.3% | inhibition of SARS-CoV-2 cytopathic effect ([1]; 100 nM) 2.51% | inhibition of SARS-CoV-2 cytopathic effect ([1]; 833.33 nM) 2.04% | inhibition of SARS-CoV-2 cytopathic effect ([1]; 10000 nM) 1.92%

O=C(CCCCC(=O)Nc1c(I)cc(I)c(C(=O)O)c1I)Nc1c(I)cc(I)c(C(=O)O)c1I [iodipamide]
inactive: inhibition of SARS-CoV-2 cytopathic effect ([1]; 1 nM) -2.81% | inhibition of SARS-CoV-2 cytopathic effect ([1]; 8.33 nM) -3.21% | inhibition of SARS-CoV-2 cytopathic effect ([1]; 100 nM) -1.82% | inhibition of SARS-CoV-2 cytopathic effect ([1]; 833.33 nM) -3.34% | inhibition of SARS-CoV-2 cytopathic effect ([1]; 10000 nM) 0.05%

C[C@H](c1ccc2ccc(OC3CCC(C(F)(F)F)CC3)c(C(F)(F)F)c2c1)N1C2CCC1CC(C(=O)O)C2 (stereo partly specified) [autotaxin-modulator-1]
inactive: inhibition of SARS-CoV-2 cytopathic effect ([1]; 1 nM) -1.22% | inhibition of SARS-CoV-2 cytopathic effect ([1]; 8.33 nM) -0.49% | inhibition of SARS-CoV-2 cytopathic effect ([1]; 100 nM) 0.86% | inhibition of SARS-CoV-2 cytopathic effect ([1]; 833.33 nM) 0.12% | inhibition of SARS-CoV-2 cytopathic effect ([1]; 10000 nM) 1.02%

O=C(O)CCN(O)C(=O)CCCCCCCCC1CC1
inactive: inhibition of SARS-CoV-2 cytopathic effect ([1]; 1 nM) 2.3% | inhibition of SARS-CoV-2 cytopathic effect ([1]; 8.33 nM) -1.05% | inhibition of SARS-CoV-2 cytopathic effect ([1]; 100 nM) 1.09% | inhibition of SARS-CoV-2 cytopathic effect ([1]; 833.33 nM) 4.48% | inhibition of SARS-CoV-2 cytopathic effect ([1]; 10000 nM) 5.29%

Clc1ccc(CO/N=C(\Cn2ccnc2)c2ccc(Cl)cc2Cl)c(Cl)c1 [oxiconazole]
inactive: inhibition of SARS-CoV-2 cytopathic effect ([1]; 1 nM) -0.54% | inhibition of SARS-CoV-2 cytopathic effect ([1]; 8.33 nM) 0.43% | inhibition of SARS-CoV-2 cytopathic effect ([1]; 100 nM) 1.05% | inhibition of SARS-CoV-2 cytopathic effect ([1]; 833.33 nM) 0.68% | inhibition of SARS-CoV-2 cytopathic effect ([1]; 10000 nM) -1.24%

CN1c2ccccc2C(NCCCCCCC(=O)O)c2ccc(Cl)cc2S1(=O)=O (stereo unspecified) [tianeptine]
inactive: inhibition of SARS-CoV-2 cytopathic effect ([1]; 1 nM) 6.9% | inhibition of SARS-CoV-2 cytopathic effect ([1]; 8.33 nM) -1.19% | inhibition of SARS-CoV-2 cytopathic effect ([1]; 100 nM) 0.25% | inhibition of SARS-CoV-2 cytopathic effect ([1]; 833.33 nM) 2.13% | inhibition of SARS-CoV-2 cytopathic effect ([1]; 10000 nM) -1.2%

Cn1ncnc1COc1nn2c(-c3cc(F)ccc3F)nnc2cc1C(C)(C)C
inactive: inhibition of SARS-CoV-2 cytopathic effect ([1]; 1 nM) 3.33% | inhibition of SARS-CoV-2 cytopathic effect ([1]; 8.33 nM) 3.4% | inhibition of SARS-CoV-2 cytopathic effect ([1]; 100 nM) 3.15% | inhibition of SARS-CoV-2 cytopathic effect ([1]; 833.33 nM) 1.53% | inhibition of SARS-CoV-2 cytopathic effect ([1]; 10000 nM) 0.81%

NC12CC3CC(CC(C3)C1)C2 [amantadine]
inactive: inhibition of SARS-CoV-2 cytopathic effect ([1]; 1 nM) 0.16% | inhibition of SARS-CoV-2 cytopathic effect ([1]; 8.33 nM) 1.94% | inhibition of SARS-CoV-2 cytopathic effect ([1]; 100 nM) 0.25% | inhibition of SARS-CoV-2 cytopathic effect ([1]; 833.33 nM) 0.33% | inhibition of SARS-CoV-2 cytopathic effect ([1]; 10000 nM) 3.28%

CCCC(=O)Nc1ncnc2c1ncn2[C@@H]1O[C@@H]2COP(=O)(O)O[C@H]2[C@H]1OC(=O)CCC [bucladesine]
inactive: inhibition of SARS-CoV-2 cytopathic effect ([1]; 1 nM) -1.3% | inhibition of SARS-CoV-2 cytopathic effect ([1]; 8.33 nM) -3.37% | inhibition of SARS-CoV-2 cytopathic effect ([1]; 100 nM) -2.82% | inhibition of SARS-CoV-2 cytopathic effect ([1]; 833.33 nM) 0.58% | inhibition of SARS-CoV-2 cytopathic effect ([1]; 10000 nM) 1.04%

S=C(NCCc1ccccn1)Nc1ccc(Br)cn1 [trovirdine]
inactive: inhibition of SARS-CoV-2 cytopathic effect ([1]; 1 nM) 2% | inhibition of SARS-CoV-2 cytopathic effect ([1]; 8.33 nM) 2.79% | inhibition of SARS-CoV-2 cytopathic effect ([1]; 100 nM) 2.61% | inhibition of SARS-CoV-2 cytopathic effect ([1]; 833.33 nM) 1.44% | inhibition of SARS-CoV-2 cytopathic effect ([1]; 10000 nM) 0.69%

C[S+](CC[C@H](N)C(=O)O)C[C@H]1O[C@@H](n2cnc3c(N)ncnc32)[C@H](O)[C@@H]1O (stereo partly specified) [ademetionine]
inactive: inhibition of SARS-CoV-2 cytopathic effect ([1]; 1 nM) -2.98% | inhibition of SARS-CoV-2 cytopathic effect ([1]; 8.33 nM) -1.8% | inhibition of SARS-CoV-2 cytopathic effect ([1]; 100 nM) -2.58% | inhibition of SARS-CoV-2 cytopathic effect ([1]; 833.33 nM) -0.06% | inhibition of SARS-CoV-2 cytopathic effect ([1]; 10000 nM) 0.19%

COCc1nnc(N2CC(Oc3ccc(F)cc3Cl)C2)n1-c1ccc(OC)nc1
inactive: inhibition of SARS-CoV-2 cytopathic effect ([1]; 1 nM) -1.23% | inhibition of SARS-CoV-2 cytopathic effect ([1]; 8.33 nM) -3.96% | inhibition of SARS-CoV-2 cytopathic effect ([1]; 100 nM) -0.12% | inhibition of SARS-CoV-2 cytopathic effect ([1]; 833.33 nM) -1.42% | inhibition of SARS-CoV-2 cytopathic effect ([1]; 10000 nM) -1.43%

C[C@@H]1CN(Cc2ccc(F)cc2)CCN1C(=O)COc1ccc(Cl)cc1NC(N)=O
inactive: inhibition of SARS-CoV-2 cytopathic effect ([1]; 1 nM) -1.77% | inhibition of SARS-CoV-2 cytopathic effect ([1]; 8.33 nM) -0.1% | inhibition of SARS-CoV-2 cytopathic effect ([1]; 100 nM) -2% | inhibition of SARS-CoV-2 cytopathic effect ([1]; 833.33 nM) -1.98% | inhibition of SARS-CoV-2 cytopathic effect ([1]; 10000 nM) -1.75%

OCCCCO [1,4-butanediol]
inactive: inhibition of SARS-CoV-2 cytopathic effect ([1]; 1 nM) -4.4% | inhibition of SARS-CoV-2 cytopathic effect ([1]; 8.33 nM) -1.22% | inhibition of SARS-CoV-2 cytopathic effect ([1]; 100 nM) -1.14% | inhibition of SARS-CoV-2 cytopathic effect ([1]; 833.33 nM) 0.26% | inhibition of SARS-CoV-2 cytopathic effect ([1]; 10000 nM) -1.17%

COc1ccc(-c2c(C)c(C(=O)NN3CCCCC3)nn2-c2ccc(Cl)cc2Cl)cc1
inactive: inhibition of SARS-CoV-2 cytopathic effect ([1]; 1 nM) -1.3% | inhibition of SARS-CoV-2 cytopathic effect ([1]; 8.33 nM) -1.23% | inhibition of SARS-CoV-2 cytopathic effect ([1]; 100 nM) -5.55% | inhibition of SARS-CoV-2 cytopathic effect ([1]; 833.33 nM) -3.38% | inhibition of SARS-CoV-2 cytopathic effect ([1]; 10000 nM) -1.1%

CCCN(CCC)S(=O)(=O)c1ccc(C(=O)O)cc1 [probenecid]
inactive: inhibition of SARS-CoV-2 cytopathic effect ([1]; 1 nM) -0.75% | inhibition of SARS-CoV-2 cytopathic effect ([1]; 8.33 nM) -2.02% | inhibition of SARS-CoV-2 cytopathic effect ([1]; 100 nM) -2.27% | inhibition of SARS-CoV-2 cytopathic effect ([1]; 833.33 nM) -2.63% | inhibition of SARS-CoV-2 cytopathic effect ([1]; 10000 nM) -2.19%
